Laboratory results as given in PubChem BioAssay (Tox21).
Inconclusive results are not listed. Entries that show only a call come without a potency. Values without a mark were called inactive. Calls of active or inactive are those of the source. Unless noted, calls come from the whole dose curve; as a rule, active = well fitted curve in the direction sought with a large enough effect in the repeat runs; inconclusive = weak or mixed curves; inactive = no such curve, though single readings can be large; an effect the other way counts as inactive or inconclusive.

How the values were obtained:
[1] = molecular target: Aryl hydrocarbon receptor (Homo sapiens) (UniProt P35869); assay: qHTS assay to identify small molecule that activate the aryl hydrocarbon receptor (AhR) signaling pathway (AID 743085); note: nearly all actives have a fitted effect of over 15% in size; note: potency is the fitted concentration of half-maximal effect;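 for activation: HG2L7.5c1 human HepG2 liver cells with stably integrated DRE-driven firefly reporter; series mostly up to about 70 µM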
Outline: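 24 h compound exposure, 37C, HepG2-derived HG2L7.5c1 cells with DRE-responsive luciferase. Readouts: fluorescence viability, then luminescence at room temperature after 30 min.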

[2] = qHTS assay to identify small molecule phospholipidosis (PLD) inducers (AID 1259344; active = well fitted curve in the direction sought with a large enough effect; an effect the other way counts as inactive or inconclusive)
Outline: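 Fluorescent phospholipid staining (LipidTOX Red) measured by automated microscopy in fixed HepG2 cells after 24 h treatment; nuclei counterstained with Hoechst 33342; amiodarone as reference inducer.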

[3] = molecular target: Nuclear receptor subfamily 1 group I member 2 (Rattus norvegicus) (UniProt Q9R1A7); assay: Rat pregnane X receptor (rPXR) activation by small molecules, qHTS assay (AID 1346983); conditions: rPXR luciferase reporter cells, One-Glo luminescence, 24 h; max activation: hits give high values; note: nearly all actives have a fitted effect of over 20% in size; note: potency is the fitted concentration of half-maximal effect
Outline: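 Luminescent readout (One-Glo luciferase, 30 min room temperature) followed 24 hr compound treatment at 37 C of rPXR cells plated 2,000 per well and preincubated 5hr; qHTS format with compounds delivered in DMSO.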

[4] = molecular target: Nuclear receptor subfamily 1 group I member 2 (Homo sapiens) (UniProt O75469); assay: CYP3A4 induction through human pregnane X receptor (PXR) by small molecules, qHTS assay (AID 1346984); note: nearly all actives have a fitted effect of over 40% in size; note: potency is the fitted concentration of half-maximal effect
Outline: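 Readings come from a luciferase reporter: DPX-2 cells, which are HepG2 cotransfected with PXR and a CYP3A4-promoter construct, were exposed to test compounds for 24 h at 37C before One-Glo detection.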

[5] = molecular target: Nuclear receptor subfamily 1 group I member 2 (Homo sapiens) (UniProt O75469); assay: Human pregnane X receptor (PXR) activation by small molecules, qHTS assay (AID 1346985); note: nearly all actives have a fitted effect of over 40% in size; note: potency is the fitted concentration of half-maximal effect
Outline: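 DPX-2 cells (HepG2 co-transfected with a PXR response element and a CYP3A4-promoter luciferase construct) were seeded at 2,000 per well, rested 5 hr at 37C, then exposed to DMSO-dissolved compounds for 24 hr. Activation was read as luciferase luminescence.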

[6] = qHTS assay to identify small molecule that activate the aryl hydrocarbon receptor (AhR) signaling pathway - cell viability counter screen (AID 743086); note: nearly all actives have a fitted effect of over 45% in size; note: potency is the fitted concentration of half-maximal effect
Outline: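 Cytotoxicity counter screen: CellTiter-Fluor signal (30 min, 37 C) in 4000 HepG2 cells/well carrying the DRE-luciferase reporter, following 24 h compound exposure at 37 C.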

[7] = qHTS assay to identify aromatase inhibitors - cell viability counter screen (AID 743084);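 note: cells stimulated with testosterone during compound exposure; nearly all actives have a fitted effect of over 55% in size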; note: potency is the fitted concentration of half-maximal effect
[8] = molecular target: Peroxisome proliferator-activated receptor gamma (Homo sapiens) (UniProt P37231); assay: qHTS assay to identify small molecule agonists of the peroxisome proliferator-activated receptor gamma (PPARg) signaling pathway (AID 743094; active = well fitted activation curve with a large enough effect in the signal ratio in the repeat runs, not every such curve was filed as active; the % refers to the signal ratio; note: potency is the fitted concentration of half-maximal effect)
Outline: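 Compounds dissolved in DMSO were added to PPARg UAS-bla HEK293H cells for 17 h at 37C, and reporter expression was quantified by fluorescence intensity after 1 h with LiveBLAzer B/G FRET substrate.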

Sequence of Peroxisome proliferator-activated receptor gamma (Homo sapiens) (P37231 whole entry, looked up): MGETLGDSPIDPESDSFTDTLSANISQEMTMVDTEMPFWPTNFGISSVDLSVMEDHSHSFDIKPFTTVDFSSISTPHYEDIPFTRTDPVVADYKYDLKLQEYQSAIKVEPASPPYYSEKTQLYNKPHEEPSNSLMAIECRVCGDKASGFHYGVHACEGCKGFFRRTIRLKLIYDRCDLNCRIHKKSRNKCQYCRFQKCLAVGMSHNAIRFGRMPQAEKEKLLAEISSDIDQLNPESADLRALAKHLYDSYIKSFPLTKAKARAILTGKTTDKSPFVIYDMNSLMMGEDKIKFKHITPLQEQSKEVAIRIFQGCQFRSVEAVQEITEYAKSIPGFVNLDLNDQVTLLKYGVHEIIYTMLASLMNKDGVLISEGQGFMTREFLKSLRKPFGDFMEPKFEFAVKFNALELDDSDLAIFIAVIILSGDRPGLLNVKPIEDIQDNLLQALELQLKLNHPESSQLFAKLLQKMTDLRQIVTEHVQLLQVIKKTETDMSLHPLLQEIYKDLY
Sequence of Aryl hydrocarbon receptor (Homo sapiens) (P35869 whole entry, looked up): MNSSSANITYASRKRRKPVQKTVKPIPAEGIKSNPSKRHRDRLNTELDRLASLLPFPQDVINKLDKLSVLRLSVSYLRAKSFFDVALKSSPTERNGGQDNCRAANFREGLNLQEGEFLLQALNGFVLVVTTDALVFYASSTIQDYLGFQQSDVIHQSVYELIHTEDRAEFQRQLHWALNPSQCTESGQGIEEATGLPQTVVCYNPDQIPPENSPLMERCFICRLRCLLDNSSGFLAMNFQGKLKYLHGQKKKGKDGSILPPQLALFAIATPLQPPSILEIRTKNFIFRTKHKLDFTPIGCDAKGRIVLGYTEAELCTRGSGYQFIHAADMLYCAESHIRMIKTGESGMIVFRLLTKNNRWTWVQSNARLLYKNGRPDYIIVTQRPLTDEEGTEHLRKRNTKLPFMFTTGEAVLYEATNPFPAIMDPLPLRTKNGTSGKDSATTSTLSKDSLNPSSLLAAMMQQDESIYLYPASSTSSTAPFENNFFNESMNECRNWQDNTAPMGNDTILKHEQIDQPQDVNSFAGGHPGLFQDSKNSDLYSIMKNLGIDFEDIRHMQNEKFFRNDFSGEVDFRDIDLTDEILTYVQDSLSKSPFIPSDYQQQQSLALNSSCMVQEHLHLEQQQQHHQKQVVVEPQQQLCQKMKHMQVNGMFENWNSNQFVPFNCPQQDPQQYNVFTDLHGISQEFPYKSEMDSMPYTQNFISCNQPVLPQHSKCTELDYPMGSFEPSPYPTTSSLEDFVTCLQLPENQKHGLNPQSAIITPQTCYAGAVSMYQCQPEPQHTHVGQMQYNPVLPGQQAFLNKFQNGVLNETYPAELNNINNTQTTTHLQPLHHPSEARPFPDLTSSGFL
Sequence of Nuclear receptor subfamily 1 group I member 2 (Rattus norvegicus) (Q9R1A7 whole entry, looked up): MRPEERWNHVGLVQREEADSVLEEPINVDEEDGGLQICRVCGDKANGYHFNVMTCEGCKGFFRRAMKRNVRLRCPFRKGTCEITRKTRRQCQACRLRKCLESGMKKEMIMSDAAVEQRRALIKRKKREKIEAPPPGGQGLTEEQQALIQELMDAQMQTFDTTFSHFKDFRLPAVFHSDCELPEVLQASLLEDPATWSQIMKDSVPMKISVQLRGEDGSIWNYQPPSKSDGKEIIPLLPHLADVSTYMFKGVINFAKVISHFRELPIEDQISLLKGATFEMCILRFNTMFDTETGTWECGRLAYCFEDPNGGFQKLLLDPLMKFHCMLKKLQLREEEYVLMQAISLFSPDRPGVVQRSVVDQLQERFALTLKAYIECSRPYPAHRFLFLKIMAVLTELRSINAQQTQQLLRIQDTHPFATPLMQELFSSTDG

CCCCCCCCCCCCCC[n+]1ccc(C)cc1
Potency [1]: inactive
Potency [2]: inactive
max activation [3]: -19.6%
Potency [4]: inactive
Potency [5]: inactive

CCN(CC)Cc1cc(Nc2ccnc3cc(Cl)ccc23)ccc1O
Potency [1]: inactive
Potency [6]: inactive
Potency [2]: inactive
max activation [3]: -2.52%
Potency [4]: inactive
Potency [5]: inactive

C=C1C(=O)O[C@H]2[C@H]1CC/C(C)=C\CC[C@@]1(C)O[C@@H]21
Potency [7]: 18.8 µM (active)
Potency [1]: inactive
Potency [2]: inactive
max activation [3]: -19.8%
Potency [4]: inactive

O=C(O)CN(CC(=O)O)CC1=CC2C(=CC1=O)Oc1cc(O)c(CN(CC(=O)O)CC(=O)O)cc1C21OC(=O)c2ccccc21 (centres undefined)
Potency [1]: inactive
Potency [2]: inactive
max activation [3]: 0.33%
Potency [4]: inactive
Potency [5]: inactive

C#C[C@]1(O)CC[C@H]2[C@@H]3CCC4=C/C(=N/O)CC[C@@H]4[C@H]3CC[C@@]21CC
Potency [1]: inactive
Potency [6]: inactive
Potency [2]: inactive
max activation [3]: 6.76%
Potency [4]: inactive
Potency [5]: 4.47 µM (active)

C=CCCCCCCCCC(=O)OC
Potency [7]: inactive
Potency [1]: inactive
Potency [6]: inactive
Potency [8]: inactive
Potency [2]: inactive
max activation [3]: -1.33%
Potency [4]: inactive

CN1CCN(C(c2ccccc2)c2ccc(Cl)cc2)CC1 (centres undefined)
Potency [1]: inactive
Potency [8]: inactive
Potency [2]: inactive
max activation [3]: -0.288%
Potency [4]: inactive
Potency [5]: inactive

CC(/C=C/C=C(\C)C(=O)O[C@@H]1O[C@H](CO[C@@H]2O[C@H](CO)[C@@H](O)[C@H](O)[C@H]2O)[C@@H](O)[C@H](O)[C@H]1O)=C\C=C\C=C(C)\C=C\C=C(/C)C(=O)O[C@@H]1O[C@H](CO[C@@H]2O[C@H](CO)[C@@H](O)[C@H](O)[C@H]2O)[C@@H](O)[C@H](O)[C@H]1O
Potency [6]: inactive
Potency [2]: inactive
max activation [3]: -0.182%
Potency [4]: inactive
Potency [5]: inactive

Cn1c(O)c(N=NC(N)=S)c2ccccc21
Potency [1]: 1.06 µM (active)
Potency [6]: 2.98 µM (active)
Potency [8]: 21.3 µM (active)
Potency [2]: inactive
max activation [3]: 1.06%
Potency [4]: inactive
Potency [5]: 14.1 µM (active)

NC(N)=NCC1COc2ccccc2O1 (centres undefined)
Potency [7]: inactive
Potency [6]: inactive
Potency [8]: inactive
Potency [2]: inactive
max activation [3]: -4.35%
Potency [4]: inactive
Potency [5]: inactive

CO[C@@H]1[C@@H](O[C@@H]2O[C@H](C)[C@@H](O[C@H]3C[C@@](C)(O)[C@@H](OC(=O)CC(C)C)[C@H](C)O3)[C@H](N(C)C)[C@H]2O)[C@@H](CC=O)C[C@@H](C)C(=O)/C=C/C2OC2C[C@@H](C)OC(=O)C[C@H]1OC(C)=O (some centres undefined)
Potency [1]: inactive
Potency [2]: inactive
max activation [3]: -11.7%
Potency [4]: inactive
Potency [5]: inactive

CCC(=O)O[C@]1(C(=O)CCl)[C@@H](C)C[C@H]2[C@@H]3C[C@H](F)C4=CC(=O)C=C[C@]4(C)[C@@]3(F)[C@@H](O)C[C@@]21C
Potency [7]: inactive
Potency [1]: 3.35 µM (active)
Potency [6]: inactive
Potency [2]: inactive
Potency [3]: 0.447 µM (active)
Potency [4]: 1.58 µM (active)

CCCC(=O)O[C@]1(C(=O)COC(C)=O)CC[C@H]2[C@@H]3C[C@H](F)C4=CC(=O)C=C[C@]4(C)[C@@]3(F)[C@@H](O)C[C@@]21C
Potency [1]: inactive
Potency [6]: inactive
Potency [2]: inactive
Potency [3]: 2.51 µM (active)
Potency [4]: inactive
Potency [5]: inactive

Nc1nc(=O)n([C@@H]2CS[C@H](CO)O2)cc1F
Potency [6]: inactive
Potency [2]: inactive
max activation [3]: 2.33%
Potency [4]: inactive
Potency [5]: inactive

CNC(=O)[C@H](Cc1c[nH]c2ccccc12)NC(=O)[C@@H](CC(=O)NO)CC(C)C
Potency [6]: 0.596 µM (active)
Potency [2]: inactive
max activation [3]: 15%
Potency [4]: inactive
Potency [5]: inactive

CC(=O)Nc1ccc(NC(=S)NC(=O)c2ccc(C(C)(C)C)cc2)cc1
Potency [7]: inactive
Potency [1]: 1.5 µM (active)
Potency [6]: inactive
Potency [2]: inactive
max activation [3]: -2.69%
Potency [4]: inactive

C=CCNC1=C2C[C@@H](C)C[C@H](OC)[C@H](O)[C@@H](C)/C=C(\C)[C@H](OC(N)=O)[C@@H](OC)/C=C\C=C(/C)C(=O)NC(=CC1=O)C2=O
Potency [1]: inactive
Potency [6]: inactive
Potency [2]: inactive
max activation [3]: -14.2%
Potency [4]: inactive
Potency [5]: 6.31 µM (active)

CC(=C\c1ccccc1)/C=C1/SC(=S)N(CC(=O)O)C1=O
Potency [7]: inactive
Potency [1]: inactive
Potency [6]: inactive
Potency [2]: inactive
max activation [3]: 4.01%
Potency [4]: inactive

CCN(CC)CCCC(C)Nc1cc(/C=C/c2ccccc2Cl)nc2cc(Cl)ccc12 (centres undefined)
Potency [1]: 26.6 µM (active)
Potency [8]: inactive
Potency [2]: inactive
max activation [3]: -1.25%
Potency [4]: inactive
Potency [5]: 22.4 µM (active)

COc1cc(C)c(/C=C/C(C)=C/C=C/C(C)=C/C(=O)O)c(C)c1C
Potency [7]: inactive
Potency [1]: inactive
Potency [6]: inactive
Potency [2]: inactive
max activation [3]: -4.44%
Potency [4]: inactive

CC(C)(C)NCC(O)c1ccc(O)c(CO)n1 (centres undefined)
Potency [6]: inactive
Potency [2]: inactive
max activation [3]: -0.193%
Potency [4]: inactive
Potency [5]: inactive

CC(C)(C)C(=O)OCOC(=O)[C@@H]1N2C(=O)[C@@H](N=CN3CCCCCC3)[C@H]2SC1(C)C
Potency [1]: inactive
Potency [6]: inactive
Potency [8]: inactive
Potency [2]: inactive
max activation [3]: -0.301%
Potency [4]: inactive
Potency [5]: inactive

C#C[C@]1(O)CC[C@H]2[C@@H]3CCC4=CC(=O)CC[C@@H]4[C@H]3C(=C)C[C@@]21CC
Potency [7]: inactive
Potency [1]: inactive
Potency [6]: inactive
Potency [2]: inactive
Potency [3]: 7.94 µM (active)
Potency [4]: inactive
